Screening data as filed in PubChem.
Shiga toxin inh = inhibitors of Shiga toxin in Vero cells; Vero cells, Shiga toxin protein synthesis inhibition reporter; inhibition, % at 38.7 µM; 9.2% of 290,000 active; in the data active means inhibition mostly above about 28%, no sharp cut-off; inactive means mostly below about 43%
Pf growth 96h = P. falciparum growth inhibition at 96 hour, primary screen for plastid delayed-death inhibitors. P. falciparum luciferase reporter growth, 96 h. Potency, µM (top dose mostly 28.7 µM), hits mostly inhibitors. 6.9% of 320,000 active. AID 504834; active means well fitted inhibition curve with a large enough effect; inconclusive means small, poorly fitted or top-dose-only effect, or another doubt; inactive means no such curve, though single readings can be large or run the other way
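Compounds incubated with erythrocytes infected by luciferase-expressing P. falciparum (2% hematocrit, 0.05% parasitemia final) for 96 hours, 37 C in 5% CO2. Growth inhibition scored as decreased luciferase luminescence.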
Pf growth 48h = P. falciparum growth inhibition at 48 hours (one generation) | P. falciparum luciferase growth in erythrocytes, 48 h | Potency, µM (highest dose often 28.7 µM), most hits filed as inhibitors | 5.9% of 310,000 active | AID 504832; active means well fitted inhibition curve with a large enough effect; inconclusive means small, poorly fitted or top-dose-only effect, or another doubt; inactive means no such curve, though single readings can be large or run the other way
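Cell-based growth assay: transgenic P. falciparum expressing firefly luciferase, cultured in red cells within RPMI 1640 containing 0.5% w/v Albumax, 24 mM bicarbonate and gentamycin. A drop in luciferase activity indicates inhibition.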
SARS PLpro yeast = inhibitors of SARS-CoV papain-like protease in yeast | S. cerevisiae expressing SARS-CoV PLpro, growth rescue | Potency, µM (series often up to 32.9 µM), usual class: activators | 0.19% of 330,000 active | AID 485353; further: nearly all actives have a fitted effect of over 55% in size
NS1 function inh = inhibitors of influenza NS1 protein function | Potency, µM (series often up to 46.1 µM) | 0.4% of 270,000 active | AID 2326; further: actives are rising curves; nearly all actives have a fitted effect of over 50% in size
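Read-out: OD600 growth recovery of NS1-expressing budding yeast. Cells grown overnight at 30C in -URA glucose medium, washed, resuspended and diluted 1:100 in 2% galactose assay medium, pH 6.0. Same strain lacking NS1 served as positive control.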
CHX counter = affects cycloheximide protein synthesis inhibition readout, counter-screen; cell reporter, cycloheximide protein synthesis inhibition counterscreen; max response, %; 12% of 300,000 active; AID 2314; in the data active means max response mostly above about 13%, no sharp cut-off; inactive means mostly below about 14%; further: read at 38.3 µM for the half of the compounds with a filed dose
Of the large screens only hits and unclear results are named; the others gave an inactive call. Most compounds without a hit are left out; they make up all but 21% or so of the library. Unless noted, the call rests on the fitted dose curve.

CC(C)(C)c1cc(C(=O)NNC(=O)c2ccc(Cl)cc2)no1	none
Cc1cc2oc(=O)cc(CSc3nnc(-c4cccs4)o3)c2cc1C(C)C	Pf growth 96h inconclusive, Pf growth 48h 8.3µM, NS1 function inh inconclusive, CHX counter 11
Cc1sc2ncnc(N3CCC(C(=O)N(C)CC(=O)Nc4ccc(Cl)c(C(F)(F)F)c4)CC3)c2c1C	Pf growth 96h inconclusive, Pf growth 48h 9.3µM (no result: Shiga toxin inh, NS1 function inh, CHX counter)
CC(C)(CNc1ccc([N+](=O)[O-])cc1C#N)N1CCOCC1	Pf growth 96h inconclusive (no result: NS1 function inh)
Cc1cccc(N2CCN(c3cccc(C)c3)C2c2cccnc2)c1	Shiga toxin inh 71, Pf growth 48h 1.9µM, CHX counter 34
CNc1ccccc1C(=O)OCC(=O)c1ccc(F)cc1	Shiga toxin inh 122, CHX counter 80 (no result: NS1 function inh)
CCCS(=O)(=O)n1nc(-c2ccc(C)cc2)cc1N	Pf growth 96h 4.7µM (no result: Pf growth 48h)
Cc1cc(C)c(C#N)c(SCc2nnc(-c3ccccc3[N+](=O)[O-])o2)n1	Shiga toxin inh 70, Pf growth 96h inconclusive, CHX counter 47
CC(Oc1ccc2c3c(c(=O)oc2c1)CCCC3)C(=O)NC1CC(C)(C)NC(C)(C)C1 (stereo not drawn)	Pf growth 96h 9.3µM, Pf growth 48h 15µM
Cc1ccccc1C(O)(Cc1ccccc1)C1CN2CCC1CC2 (stereo not drawn)	Pf growth 96h 10µM (no result: Pf growth 48h)
COc1cc(NC(=O)c2noc3c2CCC3)c(OC)cc1Cl	Pf growth 48h 2.6µM
Oc1cccc2c(NC(=S)Nc3ccc(SC(F)F)cc3)cccc12	Shiga toxin inh 135, CHX counter 82
O=c1c2cnn(-c3ccc(F)cc3)c2ncn1Cc1ccccc1	Pf growth 96h 8.3µM, SARS PLpro yeast inconclusive
CC1CCCN(C(=O)c2nn(C)c3c2CSc2ccccc2-3)C1 (stereo not drawn)	CHX counter 18
COc1ccc(S(=O)(=O)N(CC(=O)NCC2CCCO2)Cc2ccccc2)cc1C (stereo not drawn)	none
Cc1cccnc1NC(=S)NC(=O)/C=C/c1ccco1	Shiga toxin inh 152, CHX counter 71 (no result: Pf growth 96h)
CCc1c(C)[nH]c(C(=O)OCc2ccccc2)c1C	Shiga toxin inh 81, CHX counter 28
O=C(N/N=C/c1cccnc1)c1ccccc1[N+](=O)[O-]	none
Cc1cc([N+](=O)[O-])nn1CC(=O)N/N=C/c1ccc(O)cc1O	Pf growth 96h inconclusive, Pf growth 48h inconclusive
Cn1c(NC(=O)c2ccc(Br)o2)cc(=O)n(C)c1=O	none (no result: Pf growth 96h)
O=C(Nc1ccccc1N1CCOCC1)c1ccc(Cl)c(S(=O)(=O)N2CCCC2)c1	Pf growth 96h inconclusive, Pf growth 48h inconclusive (no result: Shiga toxin inh, NS1 function inh, CHX counter)
CC(=O)NCCOc1ccc2oc3ccccc3c2c1	Shiga toxin inh 71.3, CHX counter 31.3 (no result: Pf growth 96h, SARS PLpro yeast)
Cc1occc1C(=O)N/N=C/C=C\c1ccccc1[N+](=O)[O-]	Shiga toxin inh 69.6, CHX counter 30.4
Cn1c(C(=O)N2CCC(C(N)=O)CC2)cc2cc(Cl)ccc21	Pf growth 96h inconclusive
O=C(O)COc1c(-c2ccco2)oc2ccccc2c1=O	none (no result: NS1 function inh)
COc1ccc(CCN2CCC(Nc3nc4ccccc4n3Cc3ccc(F)cc3)CC2)cc1	Pf growth 96h 0.74µM, Pf growth 48h 0.52µM
COc1ccc(C(=O)N2CCCC(CNC(=O)c3ccc(F)cc3)C2)cc1OC (stereo not drawn)	Pf growth 96h inconclusive, CHX counter 25
CC(C)(C)C(=O)Nc1ccc(-c2csnn2)cc1	Shiga toxin inh 43.6, CHX counter 49.6
O=C(CSCC(=O)NC1CC1)Nc1ccc2ccccc2c1	Pf growth 96h inconclusive, Pf growth 48h 13µM
O=C(CSc1nc2ccccc2s1)N1c2ccccc2Sc2ccc(C(F)(F)F)cc21	Pf growth 96h inconclusive, Pf growth 48h 15µM
COc1cccc(/C=C2\SC(N3CCCC(C)C3)=NC2=O)c1OC (stereo not drawn)	Shiga toxin inh 56, CHX counter 17
Cc1cc(C)cc(CC(Cc2nc3ccccc3[nH]2)c2nc3ccccc3[nH]2)c1 (stereo not drawn)	Pf growth 48h 2.33µM
COc1cccc(CNc2ccc(F)c(Cl)c2)c1O	Pf growth 48h inconclusive
COc1ccc(CNC(=O)c2sccc2C)cc1	CHX counter 14.7
CCN1CCN(c2c(C=O)c(Cl)nc3ccc(OC)cc23)CC1	Pf growth 96h inconclusive (no result: Shiga toxin inh)
CN(CCO)Cc1ncccc1O	none (no result: Shiga toxin inh, Pf growth 96h, Pf growth 48h, SARS PLpro yeast, CHX counter)
O=C1CC(c2cccs2)Sc2nc3ccccc3n21 (stereo not drawn)	Shiga toxin inh 106, CHX counter 45 (no result: Pf growth 96h)
CCSC(=S)c1c(C)[nH]n(-c2ccccc2)c1=O	none
NC(=O)C1CCN(C(=O)c2ccc3nc(N4CCCCC4)sc3c2)CC1	Shiga toxin inh 71, CHX counter 35
Cc1ccc(C)c(OCCC(=O)NCCc2ccc(F)cc2)c1	none
O=C1c2ccccc2C(=O)N1c1ccc(-c2nc3ccccc3o2)cc1	none
CSc1ncccc1C(=O)OCC(=O)Nc1ccc(N2CCOCC2)cc1	none (no result: Shiga toxin inh, Pf growth 96h, Pf growth 48h, NS1 function inh, CHX counter)
COc1ccc(NC(=O)N2CCCC(c3nc(-c4ccc(C(C)C)cc4)no3)C2)cc1 (stereo not drawn)	Pf growth 96h 8.28µM, CHX counter 32.1
COc1ccc(/C=C/C(=O)Nc2cc(C(F)(F)F)ccc2Cl)cc1OC	Pf growth 48h inconclusive
COc1cccc(NC(=O)C(NC2CCCC2)c2ccccc2)c1 (stereo not drawn)	Pf growth 96h inconclusive, Pf growth 48h inconclusive
O=C(O)Cc1ccc([N+](=O)[O-])cc1[N+](=O)[O-]	none (no result: Shiga toxin inh, Pf growth 96h, Pf growth 48h, SARS PLpro yeast, CHX counter)
COc1cccc2sc(N(CCCN(C)C)C(=O)c3sc4ccccc4c3Cl)nc12	Pf growth 96h inconclusive
NC(=O)Cn1c(=O)n(C2CCCCC2)c(=O)c2c3c(sc21)CCCCC3	Pf growth 96h 2.3µM, Pf growth 48h inconclusive
Cc1cc(C)n(-c2nc(NC(C)C)nc(NC(C)C)n2)n1	Pf growth 48h 3.7µM
Cc1cccc(NC(=S)NNC(=O)c2nn(C)cc2Cl)c1	CHX counter 25
COc1ccc(Cl)cc1S(=O)(=O)N1CCC(C(=O)NCc2ccco2)CC1	Pf growth 48h inconclusive
Cc1ccccc1SCC(=O)OCC(=O)NCCNC(=O)COC(=O)CSc1ccccc1C	none (no result: Shiga toxin inh, NS1 function inh, CHX counter)
CC(C)CC(=O)N1CCN(C(=O)c2ccc(F)cc2)CC1	Pf growth 96h 13.1µM
NC(=O)CSc1nnc(Cc2cccs2)n1C1CCCCC1	Pf growth 96h inconclusive (no result: Pf growth 48h)
Cc1nc2oc3ccc(F)cc3c(=O)c2cc1C(=O)NC(C)(C)C	Shiga toxin inh 128, CHX counter 41
COc1ccc(Cl)cc1NC(=S)N1CCCC1	Pf growth 96h inconclusive
